Source: PubChem BioAssay
Shown are actives, neighbours in structure and some others; about 4.1% of the full set was active somewhere.
ssDAF12 agonist: activates DAF-12 receptor from parasite S. stercoralis. HEK293 ssDAF-12/GRIP1 lit1-tk-luc reporter, luminescence; % of 3 µM dafachronic acid response. AID 652126. activation, % at 6.8 µM. hit rate 1% among 370,000;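 active means activation above the mean over all tested compounds plus 3 SD, cut at about 0.9% in these data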
hcDAF-12 act: activates DAF-12 receptor from parasite H. contortus. HEK293 hcDAF-12 lit1-tk-luc reporter, luminescence; 0% DMSO, 100% Δ7-dafachronic acid. activation, % at 6.8 µM. hit rate 1.4% among 370,000. AID 652067;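 active means activation above the mean of all tested compounds plus 3 SD, cut at about 5.5% in these data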
DAX1 inh-1: inhibitors of human orphan nuclear receptor DAX1 (NR0B1); P51843; HEK293 Gal4-DAX1 luciferase reporter, luminescence; inhibition, % at 6.75 µM; hit rate 0.99% among 340,000;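 active means inhibition above the mean over all tested compounds plus 3 SD, cut at about 4.2% in these data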;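 further: inhibition shows as a rise in luminescence from relieved DAX1 repression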
Target sequence (P51843 207-470 limits assumed): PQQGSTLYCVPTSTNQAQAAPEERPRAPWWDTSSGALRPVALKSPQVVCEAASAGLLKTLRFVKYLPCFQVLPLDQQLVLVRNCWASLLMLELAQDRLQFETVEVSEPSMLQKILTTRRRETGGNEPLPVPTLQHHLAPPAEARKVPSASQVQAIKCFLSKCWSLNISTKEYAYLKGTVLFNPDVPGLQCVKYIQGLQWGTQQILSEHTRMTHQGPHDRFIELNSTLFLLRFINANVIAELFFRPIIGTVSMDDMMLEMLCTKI
DAX1 inh-2: DAX1 (NR0B1) inhibition, primary screen. HEK293T StAR-luciferase reporter, SF-1/DAX-1 repression relief. inhibition, % at 6.8 µM. hit rate 1.1% among 370,000;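 active means inhibition above the mean over all tested compounds plus 3 SD, cut at about 3.6% in these data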;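 further: higher inhibition means more luminescence from relief of DAX-1 repression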
hgDAF12 agonist: agonists of H. glycines DAF-12 nuclear receptor; HEK293 GAL4-hgDAF12 UAS-luciferase reporter, agonist luminescence; normalized to butyrate control; activation, % at 6.8 µM; hit rate 1.8% among 370,000;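 active means activation above a cutoff set at the mean of all screened compounds plus 3 SD, cut at about 10% in these data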
DAX1 inh confirm: confirmation of human DAX1 (NR0B1) inhibitors; HEK293T StAR-promoter luciferase reporter, SF-1/DAX-1 repression; shares compounds with DAX1 inh-2; inhibition, % at 6.8 µM; hit rate 87% among 2,400;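 active means inhibition above the average of every tested compound plus 3 SD, cut at about 3.8% in these data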;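 further: active compounds raise luminescence by relieving repression of the StAR reporter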
SF1 AF2mut Luc: nonselective inhibitor or artifact in SF-1 mutant DAX1 counter-screen; HEK293 StAR-luciferase, SF-1 AF2 mutant, luminescence; inhibition, % at 6.8 µM; AID 652136; hit rate 78% among 2,400; shares compounds with DAX1 inh-2;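 active means inhibition above the mean of all tested compounds plus 3 SD, cut at about 3% in these data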
LXR ag: counter-screen for hcDAF-12 agonists: agonists of human LXR-beta; HEK293 Gal4-LXR tk-luc reporter, luminescence, 24 h; normalized: DMSO 0%, positive control 100%; activation, % at 6.8 µM; AID 743027; shares compounds with hcDAF-12 act; 3,400 tested, under 10 active;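 active means mean percent activation of the reporter above a cutoff set as the average over tested compounds plus their standard deviation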
Target sequence (P55055 whole entry, looked up, the tested form may be a part): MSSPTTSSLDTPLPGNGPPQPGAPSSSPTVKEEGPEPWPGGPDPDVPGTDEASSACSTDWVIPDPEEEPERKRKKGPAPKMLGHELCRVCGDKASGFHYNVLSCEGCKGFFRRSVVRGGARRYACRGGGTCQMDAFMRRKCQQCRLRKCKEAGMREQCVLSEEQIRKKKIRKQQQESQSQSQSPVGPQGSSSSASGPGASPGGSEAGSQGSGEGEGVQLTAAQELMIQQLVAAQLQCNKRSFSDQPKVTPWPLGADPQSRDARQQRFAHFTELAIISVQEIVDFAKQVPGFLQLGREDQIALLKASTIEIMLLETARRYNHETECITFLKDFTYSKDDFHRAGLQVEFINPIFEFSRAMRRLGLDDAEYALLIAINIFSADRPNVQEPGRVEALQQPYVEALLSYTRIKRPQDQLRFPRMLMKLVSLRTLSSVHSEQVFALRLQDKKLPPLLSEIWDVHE
hcDAF12 ag: hcDAF-12 agonism, confirmation assay; shares compounds with hcDAF-12 act; HEK293 hcDAF-12 lit1-tk-luc reporter, luminescence; % of Δ7-dafachronic acid response; activation, % at 6.8 µM; hit rate 61% among 3,400; AID 743032;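 active means mean activation across triplicate tests above the threshold derived from the earlier primary screen, cut at about 5.5% in these data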
hgDAF12 conf: confirmation of H. glycines DAF-12 agonists | AID 743050 | hit rate 80% among 3,300 | shares compounds with hgDAF12 agonist | HEK293 GAL4-hgDAF12 luciferase reporter, agonist mode; percent of butyrate response | activation, % at 6.8 µM;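 active means mean activation over triplicate wells above the hit cutoff derived from the earlier primary screen, cut at about 11% in these data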
LXR ag 2: counter-screen for DAF-12 agonists: agonists of human LXR-beta. shares compounds with hgDAF12 agonist. HEK293 Gal4-LXR luciferase reporter, 24 h. activation, % at 6.8 µM. 3,300 tested, under 10 active;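 active means mean activation of the triplicate above a set limit carried over from the primary screen, none filed active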
Hits are given with their value.

Results for COC(=O)[C@@]12C[C@@H](CC(=O)N3CCN(C(=O)c4ccco4)CC3)C(=O)N(Cc3ccc4c(c3)OCO4)C1=CCC(C)(C)C2 ?
ssDAF12 agonist: inactive; hcDAF-12 act: inactive; DAX1 inh-2: inactive; hgDAF12 agonist: inactive

What do the screens show for `O=C(NC(=S)Nc1ccc2c(c1)OCCO2)c1cccc2ccccc12`?
ssDAF12 agonist: inactive; hcDAF-12 act: inactive; DAX1 inh-1: inactive; DAX1 inh-2: inactive; hgDAF12 agonist: inactive

What do the screens show for `O=C(Nc1ccc(Cl)cc1)C1CCCN(S(=O)(=O)c2cnc[nH]2)C1` (stereo not given)?
ssDAF12 agonist: inactive; hcDAF-12 act: inactive; DAX1 inh-1: inactive; DAX1 inh-2: inactive; hgDAF12 agonist: inactive

How did NC(N)=N/N=C/c1ccccc1OC(F)F do in these assays?
ssDAF12 agonist: inactive; hcDAF-12 act: inactive; DAX1 inh-1: inactive; DAX1 inh-2: inactive; hgDAF12 agonist: inactive

How did O=C(Nc1nc2ccc(Cl)cc2s1)c1cccc(N2C(=O)CCC2=O)c1 do in these assays?
ssDAF12 agonist: inactive; hcDAF-12 act: inactive; DAX1 inh-1: inactive; DAX1 inh-2: 5.0; hgDAF12 agonist: 14; DAX1 inh confirm: 7.6; SF1 AF2mut Luc: 4.1; hgDAF12 conf: inactive; LXR ag 2: inactive

Results for C(=N\Nc1ccccn1)/c1ccc2c(c1)OCCO2 ?
ssDAF12 agonist: inactive; hcDAF-12 act: 6.0; DAX1 inh-1: inactive; DAX1 inh-2: 5.6; hgDAF12 agonist: 27; DAX1 inh confirm: 15; SF1 AF2mut Luc: 9.4; hgDAF12 conf: 22; LXR ag 2: inactive

Results for NC(=O)[C@@H]1CCCN1C(=O)[C@H]1O[C@@H](n2ccc(N)nc2=O)[C@H](O)[C@@H]1O ?
ssDAF12 agonist: inactive; hcDAF-12 act: inactive; DAX1 inh-2: inactive; hgDAF12 agonist: inactive

What do the screens show for `Cc1cccc(NC(=O)c2ccc3ccccc3n2)c1C`?
ssDAF12 agonist: 2.8; hcDAF-12 act: 22.7; DAX1 inh-1: inactive; DAX1 inh-2: 6.4; hgDAF12 agonist: 17.2; DAX1 inh confirm: 11.1; SF1 AF2mut Luc: 7.5; LXR ag: inactive; hcDAF12 ag: 18.8; hgDAF12 conf: 25.4; LXR ag 2: inactive

What do the screens show for `COc1ccc(C(=O)CN2C(=O)COc3ccccc32)cc1`?
ssDAF12 agonist: inactive; hcDAF-12 act: inactive; DAX1 inh-1: inactive; DAX1 inh-2: inactive; hgDAF12 agonist: inactive

What do the screens show for `O=C(Nc1nc(-c2ccc3c(c2)OCCO3)cs1)c1ccco1`?
ssDAF12 agonist: inactive; hcDAF-12 act: 10.0; DAX1 inh-1: inactive; DAX1 inh-2: 12; hgDAF12 agonist: 14; DAX1 inh confirm: 11; SF1 AF2mut Luc: 7.0; LXR ag: inactive; hcDAF12 ag: inactive; hgDAF12 conf: 17; LXR ag 2: inactive

What do the screens show for `Cc1c(C(=O)N2c3ccccc3CC2C)oc2ccccc12` (stereo not given)?
ssDAF12 agonist: 2.3; hcDAF-12 act: 11.3; DAX1 inh-1: inactive; DAX1 inh-2: 5.3; hgDAF12 agonist: 18.0; DAX1 inh confirm: 8.8; SF1 AF2mut Luc: 6.1; LXR ag: inactive; hcDAF12 ag: 16.7; hgDAF12 conf: 20.2; LXR ag 2: inactive

What do the screens show for `C=CCCC(=O)N[C@H]1CC[C@@]23CCCN2C(=O)CCC[C@H]3[C@H]1C`?
ssDAF12 agonist: inactive; hcDAF-12 act: inactive; hgDAF12 agonist: inactive

How did O=C(Nc1nccs1)c1cncc(Br)c1 do in these assays?
ssDAF12 agonist: inactive; hcDAF-12 act: 7.9; DAX1 inh-1: inactive; DAX1 inh-2: 6.3; hgDAF12 agonist: 14.8; DAX1 inh confirm: 7.6; SF1 AF2mut Luc: 6.3; LXR ag: inactive; hcDAF12 ag: 6.0; hgDAF12 conf: 10.8; LXR ag 2: inactive

What do the screens show for `Cc1ccccc1OCC(=O)Nc1nnc(COc2ccccc2)s1`?
ssDAF12 agonist: inactive; hcDAF-12 act: inactive; DAX1 inh-1: inactive; DAX1 inh-2: inactive; hgDAF12 agonist: inactive

What do the screens show for `Cc1cc(C)cc(NC(=O)c2cc(Cl)sc2Cl)c1`?
ssDAF12 agonist: inactive; hcDAF-12 act: inactive; DAX1 inh-1: inactive; DAX1 inh-2: inactive; hgDAF12 agonist: inactive

Results for O=C(Cn1cnc2ccccc2c1=O)N1CCN(c2ccc(F)cc2)CC1 ?
ssDAF12 agonist: inactive; hcDAF-12 act: inactive; DAX1 inh-1: inactive; DAX1 inh-2: inactive; hgDAF12 agonist: inactive

How did CCc1nnc(NC(=O)c2sc3nc4c(cc3c2N)CCCCC4)s1 do in these assays?
ssDAF12 agonist: inactive; hcDAF-12 act: 6.7; DAX1 inh-1: inactive; DAX1 inh-2: 5.0; hgDAF12 agonist: 15.7; DAX1 inh confirm: 11.6; SF1 AF2mut Luc: 7.8; LXR ag: inactive; hcDAF12 ag: 6.5; hgDAF12 conf: 13.7; LXR ag 2: inactive

How did CCn1c(-c2ccc(N(C)C)cc2)nc2ccccc21 do in these assays?
ssDAF12 agonist: inactive; hcDAF-12 act: inactive; DAX1 inh-1: inactive; DAX1 inh-2: inactive; hgDAF12 agonist: inactive

Results for Cc1nc(Nc2nc3ccccc3o2)nc(C)c1C ?
ssDAF12 agonist: inactive; hcDAF-12 act: 6.0; DAX1 inh-1: inactive; DAX1 inh-2: 4.6; hgDAF12 agonist: 15; DAX1 inh confirm: 14; SF1 AF2mut Luc: 5.8; hgDAF12 conf: 16; LXR ag 2: inactive

What do the screens show for `Cc1ccsc1/C=C/c1ccc2ccccc2n1`?
ssDAF12 agonist: 3.0; hcDAF-12 act: 23.2; DAX1 inh-1: inactive; DAX1 inh-2: 5.0; hgDAF12 agonist: 16.1; DAX1 inh confirm: 7.3; SF1 AF2mut Luc: inactive; LXR ag: inactive; hcDAF12 ag: 21.9; hgDAF12 conf: 15.2; LXR ag 2: inactive

Results for CCOC(=O)C1CCN(c2ncnc3c2cnn3-c2ccccc2)CC1 ?
ssDAF12 agonist: inactive; hcDAF-12 act: inactive; DAX1 inh-1: inactive; DAX1 inh-2: inactive; hgDAF12 agonist: inactive

Results for O=C(NCCc1ccccn1)c1ccc(OC(F)F)cc1 ?
ssDAF12 agonist: inactive; hcDAF-12 act: inactive; DAX1 inh-1: inactive; DAX1 inh-2: 5.4; hgDAF12 agonist: 16; DAX1 inh confirm: 9.3; SF1 AF2mut Luc: 3.8; hgDAF12 conf: 15; LXR ag 2: inactive

Results for Cc1ccc(O)c(C2=Nc3ccccc3N=C(c3cccs3)C2)c1 ?
ssDAF12 agonist: inactive; hcDAF-12 act: inactive; DAX1 inh-1: inactive; DAX1 inh-2: inactive; hgDAF12 agonist: inactive
